The test in a line: COS7 lysate on small-molecule microarray, probe aHis, 635 nm (AID 1123).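 Note: z-score combines 667nm fluorescence intensity with signal-to-noise per printed compound spot.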 The following applies: COS7 cell lysate, fluorescence, higher = more signal.
`Oc1ccc2cc[n+](Cc3cccc(OC(F)(F)F)c3)cc2c1` displayed a composite z-score of 1.58.

On to `CC1CC/C=C\[C@H]2OC34C=CCN(CCN5CCOCC5)C(=O)[C@H]3N(CCCCCO)C(=O)[C@@H]4C2C(=O)O1` (some centres not stated), for which the composite z-score was -0.471.

In turn, `C=C(C(=O)CC[C@@H](OC(=O)c1cccnc1)c1ccc(CO)o1)C(C)C` returned a composite z-score of 0.583.

Turning to `C=CCC(OC(C)=O)[C@@H]1[C@@H](N(Cc2cc3ccccc3o2)C(=O)c2cccc3ccccc23)c2cc(OCCCO)ccc2N1C(=O)Cc1ccc(OC)cc1` (some centres not stated), the composite z-score is 0.497.

`C=CCN1C(=O)[C@]2(COC(c3ccc(OCCCO)cc3)=N2)Cc2ccccc21` had a composite z-score of 2.78.

In the case of `O=C(NCc1ccccc1)[C@@H]1c2ccccc2C(=O)N(C2CCCCC2)[C@H]1c1ccc(CO)cc1`, the composite z-score stood at 0.642.

On to `[N-]=[N+]=NCc1ccccc1C[C@@]1(C(=O)NCc2ccccc2)N=C(c2ccc(OCCCO)cc2)O[C@@H]1c1ccccc1CN=[N+]=[N-]`, for which the composite z-score worked out at 2.21.

On to `CCOC(=O)C=Cc1cccc(OC)c1O`, for which the composite z-score is 0.0252.

Take `CN(C)CCCC[C@@H]1NC(=O)[C@H]2C[C@@H](C(=O)NCCCCCNC(=O)CS)[C@@H](c3ccc(O)cc3)N2C1=O`: the composite z-score amounted to 0.268.

For the compound `COC(=O)[C@@]1(Cc2ccccc2)[C@H]2c3cc(C(=O)N(C)C)n(Cc4cc(F)c(F)c(F)c4)c3C[C@H]2CN1C(=O)c1ccccc1`, the composite z-score amounted to 2.8.

Consider `C=C(C)[C@@H]1CC=C(C(O)C2C=CC3C(=O)N(Cc4ccccc4)C(=O)C3N2n2cnnc2)CC1` (some centres not stated), for which the composite z-score amounted to 0.341.

In turn, `O=C(NCCN1CCOCC1)[C@@H]1c2ccccc2C(=O)N(Cc2cc(F)cc(C(F)(F)F)c2)[C@H]1c1ccc(CO)cc1` registered a composite z-score of 2.53.

The record behind these values is PubChem BioAssay.
